Data taken from PubChem BioAssay AID686978 (National Center for Advancing Translational Sciences (NCATS), 2013).
About 64,000 (15%) of roughly 420,000 compounds were called active. Not shown: some 27% with an inconclusive outcome. Not all results are given here. A number with no mark means an inactive call. The call rests on the fitted dose curve; in most records, active means well fitted inhibition curve with a large enough effect; inconclusive means small, poorly fitted or top-dose-only effect; inactive means flat fitted curve, though single readings scatter.

test: qHTS for Inhibitors of human tyrosyl-DNA phosphodiesterase 1 (TDP1): qHTS in cells in absence of CPT; conditions: DT40 Tdp1-/- hTDP1 cells, no CPT, ATP luminescence, 48 h; activity change, negative = growth inhibition: at 46.2 µM (top of the series); further: nearly all actives have a fitted effect of over 55% in size
In short: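 Chicken DT40 Tdp1-/- cells stably complemented with human TDP1 were seeded at 400 cells/well with DMSO in place of 20 nM camptothecin. After compound pinning, cells grew at least 48 hr at 37 °C; viability read by CellTiter-Glo luminescence.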
On the % scale 0 is the no-effect control and ±100 the full control effect; potency means the concentration at half of the fitted maximal effect.

Row | SMILES | activity change, negative = growth inhibition [%] | Potency
1 | CC(C)NC(=O)NNc1c(Cl)cncc1Cl | 1.9 | 
2 | CC(Oc1ccc(Cl)cc1)c1ccnn1S(C)(=O)=O (stereo not drawn) | -19.6 | 
3 | Cc1ccccc1N1CCN(CCCOc2ccc3c(C)cc(=O)oc3c2)CC1 |  | 16.4 µM (active)
4 | CN(C(=O)CN1C(=O)S/C(=C\c2ccccc2F)C1=O)C1CCS(=O)(=O)C1 (stereo not drawn) | -1.69 | 
5 | CCOCCCNC(=O)C(NC(=O)Cc1c[nH]c2ccccc12)c1ccc(OC)cc1 (stereo not drawn) | -15 | 
6 | COc1ccc(/C=N/NC(=O)CNC(=O)c2ccc(S(=O)(=O)N3CCCC3)cc2)c(OC)c1 | -2.19 | 
7 | COc1ccc(-c2cc(C(=O)N(C)Cc3ccccc3)c3ccccc3n2)cc1 |  | 14.6 µM (active)
8 | Cc1cccc(N2CCN(C(=O)c3ccc(Nc4nc5ccccc5n5nnnc45)cc3)CC2)c1C | -10.5 | 
9 | COc1cccc(Cn2c(=O)c(CCc3ccccc3)nc3cnc(N(C)C)nc32)c1 | -6.83 | 
10 | CCN(CCCNC(=O)C1CCN(S(=O)(=O)c2cnc[nH]2)CC1)c1ccccc1 | -18.9 | 
11 | O=c1c2ccccc2nc2n1C1(CCCCC1)Cc1ccccc1-2 |  | 16.4 µM (active)
12 | Cc1nn2c(NCCN(C)C)c3c(nc2c1-c1ccccc1)CCC3 |  | 25.9 µM (active)
13 | CC(=O)N1CCN(S(=O)(=O)c2c(F)cc(F)c(Cl)c2F)CC1 | -23.5 | 
14 | Cc1n[nH]c(=O)c2c(NC(=O)CSc3ccccc3F)oc(C)c12 | -3.84 | 
15 | CCC(C)N(C)C1CCN(C(=S)Nc2ccc(OC)cc2)CC1 (stereo not drawn) | -3.26 | 
16 | Cc1ccccc1OCc1ccc(-c2nc(C#N)c(N3CCCCC3)o2)o1 |  | 23.1 µM (active)
17 | COC(=O)c1cc(-c2cccs2)nc2ccccc12 | -3.83 | 
18 | CCCOc1cc(C)c(S(=O)(=O)n2nnc3ccccc32)cc1C | -14.5 | 
19 | C=CCc1cccc2cc(C(=O)OCC)c(=O)oc12 | -20 | 
20 | CCn1c(N)c(Br)c(=O)[nH]c1=O | 0.126 | 
21 | COc1ccccc1C(=O)NCCC(=O)NCC(c1ccco1)N1CCCCC1 (stereo not drawn) | -8.25 | 
22 | Oc1ccc(Br)cc1C1C=C(c2ccc3c(c2)OCO3)NC(c2ccc(Cl)cc2)N1 (stereo not drawn) |  | 5.01 µM (active)
23 | COc1ccccc1OCC(=O)Nc1c2c(nn1-c1ccc(F)cc1)CS(=O)(=O)C2 | -2.31 | 
24 | Oc1c(C=Nc2cccc3nsnc23)ccc2ccccc12 | -28.4 | 
25 | COc1ccccc1CN1CCNC(=O)C1CC(=O)N(C)CC1CCOCC1 (stereo not drawn) | 17.6 | 
26 | CS(=O)(=O)N1CCc2cc(C(=O)Nc3ccccc3Br)ccc21 | 6.47 | 

Row | SMILES | activity change, negative = growth inhibition [%] | Potency
27 | CCCn1nc(NS(=O)(=O)c2ccccc2)c2cc3cc(C)ccc3nc21 | -7.69 | 
28 | Cc1ccc(S(=O)(=O)N2CCN(C)CC2)cc1C(=O)NC1CCCCC1 | -2.9 | 
29 | CCCC(=O)NC(Nc1ccccc1OC)C(Cl)(Cl)Cl (stereo not drawn) | -15.5 | 
30 | CC(C)N1C(=O)C2C(C(=O)NC3CCCCC3)C3C=CC2(O3)C1C(=O)NC1CCCC1 (stereo not drawn) | -1.95 | 
31 | O=C(Nc1ccc(NC(=O)c2ccccc2F)cc1)c1ccccc1F | -0.0635 | 
32 | O=S1(=O)CSCS(=O)(=O)C1 | -12.9 | 
33 | COc1ccc(C)cc1NC(=O)CCS(=O)(=O)c1cccc2nonc12 | -7.48 | 
34 | CC(C)NC(=O)Nc1cccc2c1O[C@@H](CN(C)S(=O)(=O)c1ccc(F)cc1)[C@@H](C)CN([C@H](C)CO)C2=O | -21.8 | 
35 | O=c1cnc2cnc(Nc3ccccc3)nc2n1Cc1ccc(F)cc1 | -27.5 | 
36 | CCOc1ccc(N(CC(=O)NC2CCCCCC2)S(=O)(=O)c2c(C)[nH]c(=O)[nH]c2=O)cc1 | 10.1 | 
37 | Cc1ccc(S(=O)(=O)NC(=O)c2cccc(C)c2)cc1 | 0.889 | 
38 | Cc1ccc(C)c(N2CCN(C(=O)Cn3nc(C)c4sc5ccccc5c4c3=O)CC2)c1 |  | 23.1 µM (active)
39 | O=C(Nc1ccccc1)c1nnsc1S(=O)(=O)c1ccc(Cl)cc1 |  | 2.59 µM (active)
40 | CCn1c(SCC(=O)NC2=NCCS2)nnc1C(C)NC(=O)c1ccccc1F (stereo not drawn) | -2.37 | 
41 | COc1ccc(CCNS(=O)(=O)c2ccc(C(=O)NCc3ccco3)cc2)cc1OC | -12.5 | 
42 | COC(=O)C[C@@H]1C=C[C@@H](NC(=O)c2ccc3c(c2)OCO3)[C@@H](CO)O1 | -10.5 | 
43 | Cc1cc(-c2n[nH]c(=S)n2-c2ccc(C)c(C)c2)no1 | -4.09 | 
44 | CCOC(=O)c1c(NC(=O)CSc2nnc(CNc3ccc(C)cc3C)o2)sc(C)c1C | -14.1 | 
45 | C=C1C2C[C@H](O)C(C)(C)[C@@]2(O)[C@H](O)C[C@]23C[C@@](C)(O)[C@H](CC[C@H]12)[C@H]3O (stereo partly drawn) | 12.3 | 
46 | CCOc1ccc(S(=O)(=O)N2CCC(C(=O)NCc3ccccn3)CC2)cc1Cl | -12.9 | 
47 | Cc1ccc(OCC(=O)Nc2ccc(Cl)c(-c3nc4ccccc4[nH]3)c2)cc1C | -98.6 | 
48 | CC1=C(C(=O)OC(C)(C)C)C(c2ccc(Br)cc2)NC(=O)N1CCCC(=O)O (stereo not drawn) | -1.02 | 
49 | Cc1nnc(N/N=C/c2cccs2)[nH]c1=O | -4.48 | 
50 | Nc1nc(SCC(=O)NNc2c(Cl)cc(Cl)cc2Cl)n[nH]1 | -10 | 
51 | CC(C)(C)NC(=O)C(c1ccco1)N(Cc1ccc2c(c1)OCO2)C(=O)Cn1nnc2ccccc21 (stereo not drawn) | -25.3 | 
52 | CCCNC(=O)C1(C)CCN(Cc2csc(-c3ccc(Cl)cc3)n2)C1 (stereo not drawn) |  | 16.4 µM (active)

Row | SMILES | activity change, negative = growth inhibition [%] | Potency
53 | CC(CC(=O)Nc1cc(C(F)(F)F)ccc1Cl)c1ccccc1 (stereo not drawn) | -13.9 | 
54 | O=C(/C=C/[C@H]1O[C@@H](n2cnc3c(NC(=O)c4ccccc4)ncnc32)[C@H](O)[C@@H]1O)NCc1ccccc1 | -11.2 | 
55 | O=S(=O)(Nc1ccccc1N1CCOCC1)c1ccc(Cl)s1 | -17.2 | 
56 | O=C(c1ccc2c(c1)C(=O)N(c1ccc(Cl)cc1)C2=O)N1CCN(c2ccccn2)CC1 | -13.2 | 
57 | O=C(NCc1ccncc1)C1CCN(C(=O)c2cccc(Cl)c2)CC1 | -8.32 | 
58 | CCC1(c2ccccc2)NC(=O)N(CC(=O)c2ccc3c(c2)OCO3)C1=O (stereo not drawn) | -7.08 | 
59 | Cc1ncn(C23CC4CC(CC(O)(C4)C2)C3)n1 | 11.2 | 
60 | C=CCN(C(=O)Nc1ccc2oc(C)nc2c1)c1ccccc1 |  | 20.6 µM (active)
61 | COCCCN(C(=O)CSCc1ccc(C)cc1)c1c(N)n(Cc2ccccc2)c(=O)[nH]c1=O | -1.36 | 
62 | CC(C)CN(C(=O)CSc1nncn1C)C1CCS(=O)(=O)C1 (stereo not drawn) | -14.8 | 
63 | Cc1ccc(-n2c(CNc3ccc(F)cc3)nnc2SCC(=O)N2CCOCC2)cc1 | -29.1 | 
64 | Cc1ccc(-c2cc(C(=O)NC3CCN(Cc4ccccc4)CC3)c3ccccc3n2)cc1 |  | 16.4 µM (active)
65 | Cc1ccccc1NC(=O)NCC1CCN(Cc2cccc(Cl)c2)CC1 | 0.533 | 
66 | O=C(NC1CC2CCCC(C1)N2C(=O)N1CCCCC1)C1CCCCC1 (stereo not drawn) | -8.22 | 
67 | CCOC(=O)c1c(NC(=S)Nc2ccccc2C)sc2c1CCC2 | -3.31 | 
68 | CCOC(=O)N1CCN(C(c2cccnc2)c2ccc3cccnc3c2O)CC1 (stereo not drawn) |  | 1.64 µM (active)
69 | Cn1c(=O)cc(SCC(=O)N2CCCC2)c2cc(Cl)ccc21 | -14.8 | 
70 | C=CCCC(=O)Nc1nc(C)c(-c2csc(Nc3ccc(Cl)cc3)n2)s1 |  | 13 µM (active)
71 | CCN(CC)C(=O)Cn1cc(S(=O)(=O)CC(=O)NCc2ccc3c(c2)OCO3)c2ccccc21 | -2.15 | 
72 | Cc1coc2cc3oc(=O)c(CCC(=O)O)c(C)c3cc12 | -14.3 | 
73 | S=C(NCc1ccco1)Nc1ccc2c(c1)OCCO2 | -15.8 | 
74 | COC(=O)C1NN=C(C(=O)c2ccc(Br)cc2)C1c1cccc(Br)c1 (stereo not drawn) | -18.6 | 
75 | OC(c1nc2ccc(F)cc2[nH]1)C(O)c1nc2ccc(F)cc2[nH]1 (stereo not drawn) | -27.1 | 
76 | CCCCOc1ccc(N(CC(=O)NC(C)C)C(=O)CCC(=O)Nc2ccccn2)cc1 | -34.6 | 
77 | Clc1ccc(-c2nnc(-c3ccccc3)nc2N2CCSCC2)cc1 |  | 14.6 µM (active)
78 | CCS(=O)(=O)C1=NSC2=NC(=O)/C(=C\c3cc(C)n(-c4cccc(OC)c4)c3C)C(=N)N21 | -2.54 | 

Row | SMILES | activity change, negative = growth inhibition [%] | Potency
79 | CSCCC(NC(=O)COc1ccccc1)C(=O)OCC(=O)c1cc2ccccc2o1 (stereo not drawn) | -18 | 
80 | O=C(CSc1ccc(-c2ccccn2)nn1)Nc1ccccc1 |  | 18.4 µM (active)
81 | Cc1cccc(OCC(=O)OCC(=O)Nc2ccc(Cl)cn2)c1 | -2.9 | 
82 | Clc1cc(NC2CCCCC2)ncn1 | -1.91 | 
83 | Cc1nnc(-c2ccc(Oc3ccc(C)c(C)c3)c([N+](=O)[O-])c2)o1 |  | 9.2 µM (active)
84 | Cc1ccc(NC(=O)CC(=O)Nc2ccc(C)cc2)cc1 | 1.48 | 
85 | CCOc1nc(-c2ccc(OC)cc2)ccc1-c1noc(-c2cc(OC)c(OC)c(OC)c2)n1 |  | 3.66 µM (active)
86 | CCc1cc(=O)oc2cc(C)cc(OCC(=O)N3CCC[C@@H]3C(=O)O)c12 | -3.49 | 
87 | O=C(O)C(F)(F)C(NCc1ccccc1)c1ccccc1 (stereo not drawn) | -5.89 | 
88 | Cc1ccc(NC(=O)C(C)OC(=O)Cc2c[nH]c3ccccc23)cc1S(=O)(=O)N1CCOCC1 (stereo not drawn) | -5.52 | 
89 | CCOC(=O)C1(Cc2cccc(OC)c2)CCN(C(C)COC)CC1 (stereo not drawn) | -60.7 | 
90 | Cc1ccc(C(=O)CC2(O)C(=O)N(CCc3ccccc3)c3ccc(Br)cc32)cc1 (stereo not drawn) |  | 16.4 µM (active)
91 | CCCCNC(=O)c1onc(CSc2cccc(OC)c2)c1C(=O)O | -11 | 
92 | CCc1nnc(NC(=O)C2CCN(C(=O)c3ccccc3C)CC2)s1 | 6.29 | 
93 | COc1cccc(-n2cc3c(c2-c2ccccc2)c(=O)n(C)c(=O)n3C)c1 |  | 11.6 µM (active)
94 | CN1CCN(S(=O)(=O)c2cccc(C(=O)Nc3sccc3C#N)c2)CC1 | 2.02 | 
95 | CNC(=O)C1CCN(S(=O)(=O)c2c(C)noc2/C=C/c2cccc(C)c2)CC1 | -2.36 | 
96 | CC(=O)Nc1ccc2c3c(ccc([N+](=O)[O-])c13)CC2 | 1.18 | 
97 | O=C(NCc1cccnc1)c1cnc2ccccc2n1 | -20.8 | 
98 | CCOc1cc(CN2CCCC(CO)(Cc3ccc(F)cc3F)C2)ccc1OC (stereo not drawn) | -19.8 | 
99 | O=C(CSc1nnc(-c2ccncc2)o1)Nc1cccc(Cl)c1 | -5.19 | 
100 | S=C1Nc2cc(Cl)ccc2Sc2ccccc21 | 8.29 | 
101 | COc1ccc(N)c(C)c1 | -0.894 | 
102 | Cc1ccc(N2CCN(c3ccc(C)cc3)C2c2ccccn2)cc1 | -26 | 
103 | COc1ccc(CNC(=O)CN2C(=O)c3ccccc3S2(=O)=O)cc1 | -24.4 | 
